Here are results for eight compounds from PubChem BioAssay (Tox21).

“And” between values parts separate entries of the source, which are not always exact repeats. Equal values may be shown once. Inconclusive results are not listed. Where a structure was tested more than once in an assay, its records may differ in their call. The source made the active and inactive calls. Unless noted, calls follow the shape of the full dose curve.

Assay [1] is described as follows: Nuclear factor erythroid 2-related factor 2/antioxidant responsive element (Nrf2/ARE) small molecule agonists: qHTS cell viability counter screen in human keratinocytes (AID 1919968; active = well fitted curve in the direction sought with a large enough effect in the repeat runs; an effect the other way counts as inactive or inconclusive; also: nearly all actives have a fitted effect of over 55% in size; also: potency is read from the fitted curve at half-maximal effect). In short, it runs like this: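 Measured as CellTiter-Fluor fluorescence, this readout tracks cytotoxicity in the same wells as the ARE-luciferase screen. HaCaT reporter cells (1,500/well) received compounds after a 5 h pre-incubation and were exposed for 23 h.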
On the technique in general: In qHTS, concentration-response curves come from the screen itself.

A short description of assay [2]: Nuclear factor erythroid 2-related factor 2/antioxidant responsive element (Nrf2/ARE) small molecule agonists: luciferase reporter gene qHTS assay in human keratinocytes (AID 1919969). Also: nearly all actives have a fitted effect of over 35% in size. Also: potency is read from the fitted curve at half-maximal effect. A general note: In a reporter assay the amount or activity of a reporter protein is the signal.
Assay [3] concerns the target Gonadotropin-releasing hormone receptor (Homo sapiens) (UniProt P30968). Put plainly: Human gonadotropin-releasing hormone receptor (GnRHR) small molecule agonists, calcium flux assay in GnRHR-HEK293 cells (AID 1920063). Also: nearly all actives have a fitted effect of over 35% in size. Also: potency is read from the fitted curve at half-maximal effect. In short, it runs like this: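 Fluorescence kinetics (480 nm excitation, 540 nm emission; 3 min, 1 s steps) report calcium mobilisation in human GnRHR-HEK293 cells in agonist mode. Dye incubation: 1 h, 37 C.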

For assay [4], the target named is KiSS-1 receptor (Homo sapiens) (UniProt Q969F8). Put plainly: Human kisspeptin (KISS1R) small molecule agonists, calcium flux assay in KISS1R-HEK293 cells (AID 1920064; active = well fitted curve in the direction sought with a large enough effect in the repeat runs; an effect the other way counts as inactive or inconclusive). In short, it runs like this:
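Measures KISS1R agonism through calcium-sensitive dye fluorescence in stably transfected HEK293 cells, read for 3 min after pin-tool compound delivery; 15-point titrations in triplicate.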
For orientation: Calcium flux is commonly read through the fluorescence of an indicator in the cells.

Assay [5] is described as follows: p53 small molecule agonists, cell-based qHTS assay with human liver microsomes (AID 1963577). In short, it runs like this:
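Fluorescence of the beta-lactamase reporter in p53RE-bla cells, detected with LiveBLAzer substrate (2 h, room temperature, dark), served as the read-out after 16 h compound exposure at 37 C with human liver microsomes and NADPH, each 0.5 mg/mL final.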

Assay [6] can be described thus: p53 small molecule agonists, cell-based qHTS assay with human liver microsomes: qHTS cell viability counter screen (AID 1963579). Also: nearly all actives have a fitted effect of over 45% in size. Also: potency is read from the fitted curve at half-maximal effect. The procedure, abridged: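 Cytotoxicity counter screen: p53RE-bla, 4,000 cells/well; 5 h settle, 37 C/5% CO2; cpd + HLM 0.5 mg/mL + NADPH 0.5 mg/mL (final); 16 h, 37 C; CellTiter-Glo, 30 min RT, luminescence.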
Assay [7] can be described thus: p53 small molecule agonists, cell-based qHTS assay: qHTS cell viability counter screen (AID 1963581). Also: nearly all actives have a fitted effect of over 45% in size. The procedure, abridged:
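In the same plates used for the p53 bla reporter, HCT-116 cells given compounds for 16 h at 37 C received CellTiter-Glo; luminescence was recorded 30 min later at room temperature.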

In assay [8] the target is 5-hydroxytryptamine receptor 2A (Homo sapiens) (UniProt P28223). Put plainly: 5-hydroxytryptamine receptor 2A (HTR2A) small molecule antagonists, cell-based qHTS assay (AID 1963586). Also: nearly all actives have a fitted effect of over 45% in size. In short, it runs like this:
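Antagonist-mode intracellular calcium assay: DOI (4 nM) added after 5 min compound pre-incubation at room temperature to dye-loaded HTR2A-CHO cells. Fluorescence followed for 3 min, sampled every second.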

Assay [9] has the same target. Put plainly: 5-hydroxytryptamine receptor 2A (HTR2A) small molecule agonists, cell-based qHTS assay (AID 1963587). Also: nearly all actives have a fitted effect of over 30% in size. Also: potency is read from the fitted curve at half-maximal effect. In short, it runs like this: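 HTR2A-CHO cells, plated 18 h at 37 C/5% CO2, dye-loaded 1 h at 37 C; compounds in DMSO added by pin tool (agonist mode). Intracellular calcium flux read as kinetic fluorescence on FDSS over 2 min at 1 s intervals.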
The target of assay [10] is Muscarinic acetylcholine receptor M1 (Homo sapiens) (UniProt P11229). Put plainly: Cholinergic receptor muscarinic 1 (CHRM1) small molecule antagonists, cell-based qHTS assay (AID 1963588). Also: nearly all actives have a fitted effect of over 40% in size. Also: potency is read from the fitted curve at half-maximal effect. The procedure, abridged: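 CHRM1-CHO calcium-flux assay, antagonist mode. Cells were seeded 18 h, dye-loaded 1 h at 37 C and given compound for 5 min at RT, then acetylcholine was added at 50nM. FDSS fluorescence was read 3 min; 15 concentrations, three runs.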

Assay [11] has the same target. Briefly: Cholinergic receptor muscarinic 1 (CHRM1) small molecule agonists, cell-based qHTS assay (AID 1963589). Also: nearly all actives have a fitted effect of over 35% in size. In short, it runs like this: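 Each compound was tested at 15 concentrations across three independent runs on dye-loaded CHO cells stably expressing human CHRM1, reading intracellular calcium fluorescence kinetically at 1 sec intervals.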
Assay [12] in a line: cAMP Responsive Elements (CRE) small molecule agonists, cell-based qHTS assay (AID 1963590). The procedure, abridged:
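Cell line: CRE-bla HEK 293T; medium DMEM/10% dialyzed FBS/0.1 mM NEAA/1 mM pyruvate/25 mM HEPES; 3 h compound exposure; beta-lactamase FRET readout after 2 h substrate loading at RT.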

A short description of assay [13]: cAMP Responsive Elements (CRE) small molecule antagonists, cell-based qHTS assay (AID 1963591; active = well fitted inhibition curve with a large enough effect in the signal ratio in the repeat runs, not every such curve was filed as active; the % refers to the signal ratio). The procedure, abridged:
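Inhibition of NKH477-driven (0.25 uM final) CRE-beta-lactamase signal in HEK293T cells, 3 h compound exposure at 37 °C, detected by FRET substrate fluorescence.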

The target of assay [14] is Beta-2 adrenergic receptor (Homo sapiens) (UniProt P07550). Briefly: Adrenergic beta2 receptor (ADRB2) small molecule antagonists, cell-based qHTS assay (AID 1963592). Also: series mostly up to about 92 µM; nearly all actives have a fitted effect of over 50% in size. The procedure, abridged:
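Cells (CHO, stable ADRB2 overexpression) incubated 18-20hr at 37C; compounds added from DMSO; agonist mix (1nM isoproterenol, 100uM IBMX, 25uM Ro-20-1724) added; 0.5hr RT; d2-cAMP and anti-cAMP-cryptate added; 1hr RT; 665/615 nm read.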

Assay [15] deals with D(2) dopamine receptor (Homo sapiens) (UniProt P14416). Briefly: Dopamine D2 receptor (DRD2) small molecule agonists, cell-based qHTS assay (AID 1963594). Also: nearly all actives have a fitted effect of over 35% in size. In short, it runs like this: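 HEK293 cells stably expressing DRD2 were cultured 24 h at 37 C, then given Ro20-1724 (0.1 mM final) and compounds for 10 min at room temperature. NKH477 (200nM) was then added for 30 min. cAMP was read by HTRF.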

Assay [16] shares this target. Briefly: Dopamine D2 receptor (DRD2) small molecule antagonists, cell-based qHTS assay (AID 1963595; active = well fitted inhibition curve with a large enough effect in the signal ratio in the repeat runs, with a control signal flat; the % refers to the signal ratio). The procedure, abridged: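 Stable D2 receptor HEK293 line, 24 h after seeding. Compound preincubated 10 min, then quinpirole (12 nM) with forskolin analogue NKH477 (200 nM), 30 min, room temperature. Detection by time-resolved FRET of cAMP.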
The nature of assay [17]: p53 small molecule agonists, cell-based qHTS assay with rat liver microsomes (AID 1963578). In short, it runs like this:
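Cells carrying a p53 response element–beta-lactamase reporter were plated and rested 5 h, then dosed with compound in DMSO plus rat liver microsomes and NADPH, each at 0.5 mg/mL final. After 16 h at 37 C, LiveBLAzer substrate was added for 2 h.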

Assay [18] in a line: p53 small molecule agonists, cell-based qHTS assay with rat liver microsomes: qHTS cell viability counter screen (AID 1963580). Also: nearly all actives have a fitted effect of over 45% in size. Also: potency is read from the fitted curve at half-maximal effect. The procedure, abridged:
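In HCT-116 cells carrying a p53 response element-bla reporter, compounds were metabolically activated in situ by rat liver microsomes with NADPH over 16 h. Cell ATP content then served as the cytotoxicity measure.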

The nature of assay [19]: p53 small molecule agonists, cell-based qHTS assay (AID 1963582; active = well fitted activation curve with a large enough effect in the signal ratio in the repeat runs, not every such curve was filed as active; the % refers to the signal ratio). The procedure, abridged:
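Compounds are pin-transferred in DMSO onto p53RE-bla cells and incubated 16 h at 37 C. The B/G FRET beta-lactamase substrate is then applied for 2 h at RT and fluorescence recorded.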

Assay [20] has as its target Beta-2 adrenergic receptor (Homo sapiens) (UniProt P07550). Put plainly: Adrenergic beta2 receptor (ADRB2) small molecule agonists, cell-based qHTS assay (AID 1963593).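 Also: CHO cells stably overexpressing human ADRB2.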 The procedure, abridged:
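CHO cells stably over-expressing ADRB2 were plated overnight at 37C, then dosed with compounds plus a stimulation mix containing 100uM IBMX and 25uM Ro-20-1724 for 0.5hr at room temperature. cAMP was measured by HTRF competition, 1hr.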

Chain of Beta-2 adrenergic receptor (Homo sapiens) (P07550 whole entry, looked up): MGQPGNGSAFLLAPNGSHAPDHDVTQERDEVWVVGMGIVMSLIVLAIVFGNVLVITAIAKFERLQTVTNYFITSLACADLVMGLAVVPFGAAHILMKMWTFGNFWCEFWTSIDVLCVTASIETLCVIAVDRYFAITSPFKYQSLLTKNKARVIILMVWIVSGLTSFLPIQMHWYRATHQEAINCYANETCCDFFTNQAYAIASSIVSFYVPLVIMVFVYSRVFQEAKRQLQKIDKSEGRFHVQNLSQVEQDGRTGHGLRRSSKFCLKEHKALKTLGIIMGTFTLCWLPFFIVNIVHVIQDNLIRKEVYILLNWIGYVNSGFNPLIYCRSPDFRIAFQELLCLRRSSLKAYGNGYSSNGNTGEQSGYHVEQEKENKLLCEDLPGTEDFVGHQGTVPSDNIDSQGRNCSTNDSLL
Chain of Gonadotropin-releasing hormone receptor (Homo sapiens) (P30968 whole entry, looked up): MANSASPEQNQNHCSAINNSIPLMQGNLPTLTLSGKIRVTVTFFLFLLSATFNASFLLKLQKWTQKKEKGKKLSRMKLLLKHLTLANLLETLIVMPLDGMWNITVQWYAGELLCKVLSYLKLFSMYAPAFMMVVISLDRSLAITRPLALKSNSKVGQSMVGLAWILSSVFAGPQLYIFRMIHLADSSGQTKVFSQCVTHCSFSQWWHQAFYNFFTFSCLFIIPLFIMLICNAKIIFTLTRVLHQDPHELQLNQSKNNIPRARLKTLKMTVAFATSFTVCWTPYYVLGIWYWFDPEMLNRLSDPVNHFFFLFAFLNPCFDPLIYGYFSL
Chain of 5-hydroxytryptamine receptor 2A (Homo sapiens) (P28223 whole entry, looked up): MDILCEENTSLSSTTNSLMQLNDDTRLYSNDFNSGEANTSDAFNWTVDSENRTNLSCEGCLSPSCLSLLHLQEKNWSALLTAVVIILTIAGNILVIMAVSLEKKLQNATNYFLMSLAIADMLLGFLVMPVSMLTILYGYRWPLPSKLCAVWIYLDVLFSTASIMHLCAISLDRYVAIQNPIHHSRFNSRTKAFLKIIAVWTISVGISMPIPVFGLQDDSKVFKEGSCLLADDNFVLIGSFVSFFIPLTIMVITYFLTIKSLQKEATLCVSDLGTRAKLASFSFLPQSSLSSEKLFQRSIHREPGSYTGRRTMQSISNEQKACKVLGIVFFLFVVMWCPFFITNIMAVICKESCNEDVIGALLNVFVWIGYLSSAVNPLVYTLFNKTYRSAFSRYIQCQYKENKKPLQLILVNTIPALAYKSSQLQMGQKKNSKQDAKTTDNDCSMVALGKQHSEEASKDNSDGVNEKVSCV
Chain of Muscarinic acetylcholine receptor M1 (Homo sapiens) (P11229 whole entry, looked up): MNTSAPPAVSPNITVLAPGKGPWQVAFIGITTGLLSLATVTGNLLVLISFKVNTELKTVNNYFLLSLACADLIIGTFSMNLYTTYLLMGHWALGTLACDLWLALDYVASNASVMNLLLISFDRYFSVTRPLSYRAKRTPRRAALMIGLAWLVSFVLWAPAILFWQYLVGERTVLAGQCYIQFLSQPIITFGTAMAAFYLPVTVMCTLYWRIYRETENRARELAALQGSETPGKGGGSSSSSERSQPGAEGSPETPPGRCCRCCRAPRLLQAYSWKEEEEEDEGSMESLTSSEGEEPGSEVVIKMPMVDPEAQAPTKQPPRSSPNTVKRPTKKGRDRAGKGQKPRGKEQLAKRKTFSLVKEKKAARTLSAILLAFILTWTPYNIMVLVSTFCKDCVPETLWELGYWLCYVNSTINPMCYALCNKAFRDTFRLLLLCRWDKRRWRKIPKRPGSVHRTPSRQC
Chain of KiSS-1 receptor (Homo sapiens) (Q969F8 whole entry, looked up): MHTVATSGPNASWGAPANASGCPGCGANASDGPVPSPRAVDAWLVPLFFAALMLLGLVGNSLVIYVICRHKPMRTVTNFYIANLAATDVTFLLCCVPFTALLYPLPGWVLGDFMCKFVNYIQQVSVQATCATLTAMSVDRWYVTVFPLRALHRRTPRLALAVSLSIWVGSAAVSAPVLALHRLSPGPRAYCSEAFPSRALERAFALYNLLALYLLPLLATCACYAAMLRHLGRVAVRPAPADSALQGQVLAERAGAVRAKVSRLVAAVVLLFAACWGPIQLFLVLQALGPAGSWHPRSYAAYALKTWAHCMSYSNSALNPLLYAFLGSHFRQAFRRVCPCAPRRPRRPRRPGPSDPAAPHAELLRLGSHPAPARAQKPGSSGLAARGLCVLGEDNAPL
Chain of D(2) dopamine receptor (Homo sapiens) (P14416 whole entry, looked up): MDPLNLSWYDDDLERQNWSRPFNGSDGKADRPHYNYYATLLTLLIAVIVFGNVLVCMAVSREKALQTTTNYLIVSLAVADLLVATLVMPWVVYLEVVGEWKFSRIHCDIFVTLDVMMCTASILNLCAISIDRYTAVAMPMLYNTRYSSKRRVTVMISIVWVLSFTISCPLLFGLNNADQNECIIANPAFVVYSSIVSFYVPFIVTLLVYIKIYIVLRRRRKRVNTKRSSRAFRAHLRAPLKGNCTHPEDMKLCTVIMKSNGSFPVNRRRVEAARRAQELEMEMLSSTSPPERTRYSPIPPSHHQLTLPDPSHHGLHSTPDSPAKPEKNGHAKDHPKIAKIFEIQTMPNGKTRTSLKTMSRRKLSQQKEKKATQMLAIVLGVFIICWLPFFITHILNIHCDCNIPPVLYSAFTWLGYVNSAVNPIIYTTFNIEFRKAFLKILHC

Take `C=C(C#N)CCC#N`: the Potency result in [1], in assay [2], in [3], in [4], in assay [5] and in assay [6] was “inactive” each time. Besides, the Potency result in assay [7], in [8], in assay [9], in assay [10], in assay [11] and in [12] was “inactive” each time. Also, the Potency result in assay [13], in [14], in assay [15] and in assay [16] was “inactive” throughout.

In the case of `O=[N+]([O-])c1cccc2ccccc12`, the Potency result in [1], in assay [2], in assay [3], in [4], in [5] and in assay [17] was “inactive” throughout. For the same compound, the Potency entry in assay [6], in [18], in [7], in assay [19], in assay [8] and in assay [10] was “inactive” in each case. Moreover, the Potency entry in [11], in [12], in assay [14] and in [16] was “inactive” throughout.

As for `CCCCCCCCOC(=O)c1ccccc1C(=O)OCCCCCCCC`, the Potency result in assay [1], in assay [2], in assay [3], in [4], in [5] and in assay [17] was “inactive” in each case. Further, the Potency result in [6], in assay [18], in assay [7], in assay [19], in assay [8] and in [9] was “inactive” in each case. In addition, the Potency result in [10], in assay [11], in assay [12], in assay [13], in assay [14] and in assay [20] was “inactive” throughout. Moreover, the Potency entry in assay [15] and in assay [16] was “inactive” in each case.

On to `CCCCCCC#N`, for which the Potency entry in assay [1], in [2], in [3], in [4], in assay [5] and in assay [17] was “inactive” in each case. Further, the Potency result in [6], in assay [18], in assay [7], in [19], in assay [8] and in [9] was “inactive” in each case. In addition, the Potency entry in [10], in assay [11], in assay [12], in assay [13], in assay [14] and in [15] was “inactive” throughout. Besides, in assay [16], the Potency result is “inactive”.

For the compound `Cc1ccc(N)cc1C`, the Potency entry in assay [1], in assay [3], in assay [4], in assay [5], in assay [17] and in assay [6] was “inactive” throughout. The Potency result in assay [18], in assay [7], in [19], in [8], in assay [9] and in assay [11] was “inactive” each time. Also, the Potency result in [12], in assay [13], in assay [14], in assay [15] and in assay [16] was “inactive” throughout. Besides, the Potency in assay [2] was 9.77 µM (active).

Consider `COCC(=O)N(c1c(C)cccc1C)[C@H](C)C(=O)OC`, for which the Potency entry in assay [1], in assay [2], in assay [3], in [4], in [5] and in [17] was “inactive” each time. In addition, the Potency entry in assay [18], in [7], in assay [19], in assay [8], in assay [9] and in assay [10] was “inactive” each time. Moreover, the Potency entry in assay [11], in [12], in [13], in [14], in assay [15] and in assay [16] was “inactive” in each case.

Regarding `O=C1C2(Cl)C3(Cl)C4(Cl)C(Cl)(Cl)C5(Cl)C3(Cl)C1(Cl)C5(Cl)C24Cl` (stereo not drawn), the Potency was 19 µM (active) and 29.3 µM (active) in assay [1]; 38.3 µM (active) in [3]; 31.9 µM (active) and inactive in [6]; 45 µM (active) in assay [18]; 54 µM (active) and 46.9 µM (active) in [9]; 29.3 µM (active) and 20.2 µM (active) in assay [10]. The Potency entry in assay [2], in assay [4], in assay [5], in assay [17], in assay [14] and in assay [15] was “inactive” throughout.

In the case of `OC(O)C(Cl)(Cl)Cl`, the Potency result in assay [1], in assay [2], in assay [3], in [4], in assay [5] and in assay [17] was “inactive” each time. Further, the Potency result in [6], in assay [18], in assay [7], in assay [19], in [8] and in [9] was “inactive” in each case. Moreover, the Potency entry in assay [10], in assay [11], in [12], in assay [14], in [20] and in [15] was “inactive” each time. Further, the Potency result in [16] is “inactive”.
